GLP-1R agonist: GLP-1 receptor (human) agonism; P43220; HEK293 GLP-1R CRE-luciferase, luminescence, 4-6 h; cells express a hypersensitive GLP-1R form; Potency, µM (titrated, usually from 45.6 µM), usual class: activators; hit rate 0.007% among 380,000
Target sequence (P43220 whole entry, looked up): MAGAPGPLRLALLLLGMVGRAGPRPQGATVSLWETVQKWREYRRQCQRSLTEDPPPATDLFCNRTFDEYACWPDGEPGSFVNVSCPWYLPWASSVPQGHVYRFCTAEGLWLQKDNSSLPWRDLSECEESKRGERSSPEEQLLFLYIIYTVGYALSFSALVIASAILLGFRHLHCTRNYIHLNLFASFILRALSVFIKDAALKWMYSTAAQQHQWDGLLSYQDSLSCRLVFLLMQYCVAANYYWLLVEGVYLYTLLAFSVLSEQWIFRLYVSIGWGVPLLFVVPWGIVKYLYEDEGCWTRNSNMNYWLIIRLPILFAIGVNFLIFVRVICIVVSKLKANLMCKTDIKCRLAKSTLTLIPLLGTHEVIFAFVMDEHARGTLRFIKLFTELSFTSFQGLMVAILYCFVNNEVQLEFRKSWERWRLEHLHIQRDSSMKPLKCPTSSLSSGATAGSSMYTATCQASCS
GLP-1R inv ag: acts as inverse agonist at human GLP-1 receptor | P43220 | HEK293 GLP-1R CRE-luciferase, luminescence, 24 h; GLP-1R form is constitutively active | Potency, µM (series often up to 38.3 µM), usual class: inhibitors | hit rate 1.6% among 410,000 | AID 624417; also: nearly all actives have a fitted effect of over 55% in size
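Inverse agonism was detected as reduced cAMP-driven luciferase luminescence after 24 h compound treatment. The cells were HEK293 clones expressing constitutively active human GLP-1R with the reporter. Reporter-only and GPR119 cell lines served as counterscreen controls.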
PTHR1 ag: agonists of human PTHR1 parathyroid hormone receptor | Q03431 | HEK293 GP2 PTHR1 cells, GloSensor cAMP luminescence, 1 h | Potency, µM (highest dose often 115 µM), hits mostly activators | hit rate 0.075% among 410,000 | AID 743266; also: nearly all actives have a fitted effect of over 55% in size
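HEK-293-derived GP2 cells expressing PTHR1 and a GloSensor cAMP reporter, 3,000/well, plated overnight, given luciferin plus IBMX (each 0.5 mM as added) for 1 h at 37 °C, then compound for 1 h at 37 °C. Luminescence was read after 15 min at room temperature.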
GLP1R cytotox: cytotoxicity counter-screen for GLP-1 receptor inverse agonists; Potency, µM (series often up to 38.3 µM), hits mostly inhibitors; HEK293 cAMP-luciferase reporter cells, luminescence, 24 h; hit rate 0.13% among 410,000; AID 624418;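 also: loss of luciferase light is scored as toxicity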
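Step one: seed cells (200 cells/uL, DMEM with 10% Nu serum, 1% pen-strep). Step two: 12-hour incubation at 37 deg C. Step three: pin 23 nL compound, incubate 24 hr. Step four: add luciferase reagent, read luminescence 12 min later.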
Of the large screens only hits and unclear results are named; the others gave an inactive call. Sampled rows, rich in hits. Any-hit rate of the full collection: about 1.7%. Calls follow the shape of the dose curve; as a rule, active = well fitted curve in the direction sought with a large enough effect; inconclusive = small, poorly fitted or top-dose-only effect, or another doubt; inactive = no such curve, though single readings can be large; an effect the other way counts as inactive or inconclusive.

CCCCN(C)CCNC(=O)c1cc2c(-c3ccccc3F)nn(C)c2s1	GLP-1R inv ag 10µM
OC(CNCc1ccccc1)Cn1ccc2ccccc21 (stereo unspecified)	GLP-1R inv ag inconclusive
CCCOc1ccc(N2C(=O)CC(N(Cc3ccc(OC)cc3)C(=S)Nc3ccccc3)C2=O)cc1 (stereo unspecified)	GLP-1R inv ag inconclusive
O=C(CSc1ncnc2c1nnn2Cc1ccc(F)cc1)NCC1CCCO1 (stereo unspecified)	GLP-1R inv ag 12.6µM, GLP1R cytotox inconclusive
CCCCCC(C)n1[nH]c(=O)cc1N (stereo unspecified)	none
CCOc1cc(CNCCSc2nnnn2C)cc(Br)c1OCc1ccccc1F	GLP-1R inv ag inconclusive
Cc1ccc(OCC(=O)N(Cc2ccc(Cl)cc2)Cc2ccco2)cc1C	GLP-1R inv ag inconclusive (no result: GLP-1R agonist)
COc1ccc(C(=O)NC(=S)Nc2ccc(CN3CCOCC3)cc2)cc1Br	GLP-1R inv ag 13µM, GLP1R cytotox inconclusive
N=c1c2c(-c3ccccc3)c(-c3ccccc3)n(Cc3ccccc3)c2ncn1CCCn1ccnc1	GLP-1R inv ag 7.9µM, GLP1R cytotox 10µM
Cc1cc(C)cc(NC(=O)CCc2c(C)nc3c(c2C)c(=O)n(C)c(=O)n3C)c1	none
Cc1ccc(C(C)C)c(OC(C)C(=O)NCC2(N(C)C)CCCCC2)c1 (stereo unspecified)	GLP-1R inv ag inconclusive
Clc1ccc(CN2CCC(CNc3ncnc4onc(-c5ccc(Cl)cc5)c34)CC2)cc1	GLP-1R inv ag inconclusive
Cc1ccc(-n2nc3c(=O)n(C(C)C(=O)NCCCc4ccccc4)nc(C)c3c2C)cc1 (stereo unspecified)	GLP-1R inv ag 5µM
COc1cccc(N2CCN(C(=O)c3c(C)oc4ncnc(N5CCOCC5)c34)CC2)c1	none (no result: GLP-1R agonist)
Cc1cc(C)cc(-n2ccnc2SCC(=O)Nc2ccc3c(c2)OCCO3)c1	GLP-1R inv ag inconclusive
O=C(CCCSc1nnc(-c2cccs2)n1CC1CCCO1)c1ccccc1 (stereo unspecified)	GLP-1R inv ag 7.94µM
CCS(=O)(=O)c1ncc(N(Cc2ccco2)Cc2ccccc2F)c(C(=O)Nc2cccc(Cl)c2)n1	GLP-1R inv ag 8.9µM (no result: GLP-1R agonist)
CN(C)c1ccc(CNC(=O)C2CCN(C(=O)c3ccc(-n4ccc5ccccc54)s3)CC2)cc1	GLP-1R inv ag inconclusive (no result: GLP-1R agonist)
COc1cc(OC)nc(Oc2ccccc2C(=O)Oc2ccc(Cl)cc2)n1	GLP-1R inv ag 3.16µM
CC1(C)CC(C(CCN(Cc2ccccc2)C(=O)c2ccco2)c2ccc(F)cc2)CCO1 (stereo unspecified)	GLP-1R inv ag 7.94µM, GLP1R cytotox inconclusive
Cc1cccc(Cn2cc(C(=O)Nc3ccc(F)c(C(F)(F)F)c3)ccc2=O)c1	GLP-1R inv ag 10µM (no result: GLP-1R agonist)
Cc1c(F)cccc1NC(=O)C1CCCN1S(=O)(=O)c1ccc(F)cc1 (stereo unspecified)	none (no result: GLP-1R agonist)
OC(CNCCNc1ncccc1C(F)(F)F)Cn1ccc2ccccc21 (stereo unspecified)	GLP-1R inv ag 10µM
Cc1ccc(C(=O)[C@H](C)CN2CCCCC2)cc1	none (no result: GLP-1R inv ag, PTHR1 ag, GLP1R cytotox)
CN1C(=O)[C@H]2[C@@H](c3ccc(C(F)(F)F)cc3)N[C@]3(CCCN(Cc4ccc(Cl)cc4)C3=O)[C@H]2C1=O	GLP-1R inv ag 11µM
C=C1CCN([C@@H](Cc2ccccc2)C(=O)NCc2ccc(Cl)c(Cl)c2)S(=O)(=O)c2ccccc21	GLP-1R inv ag 11µM
Clc1ccc(Oc2nc(Oc3ccc(Cl)cc3)nc(N3CCOCC3)n2)cc1	GLP-1R inv ag inconclusive
CCOC(=O)c1c(C)n(-c2ccccc2)c2ccc(O)c(CN(C)C)c12	GLP-1R inv ag 8.9µM
CC(C)Oc1ccc(C(=O)Nc2nc3ccccc3[nH]2)cc1	GLP-1R inv ag 1.12µM
CCN(CC)CCn1c(=N)n(CC(=O)c2ccc(Br)s2)c2ccccc21	GLP-1R inv ag 2.8µM, GLP1R cytotox inconclusive
N#CCCCC#Cc1ccc2c(c1)COc1c3ccccc3nn1-2	GLP-1R inv ag 2.5µM
COc1ccc(C(=O)C/C(=C\C(=O)c2ccc(C)cc2)c2ccccc2)cc1	GLP-1R inv ag 4.5µM
COC(=O)c1sc2nc(C)cc(C)c2c1N	none
COc1ccccc1N(C)S(=O)(=O)c1ccc(Cl)c(C(=O)OCc2c(C)noc2C)c1	GLP-1R inv ag 10µM
O=C(NCc1ccccc1Cl)c1ccc(CS(=O)(=O)c2ccccc2)o1	none
COc1ccc(C2N(c3ccc(Cl)cc3)N=C(C(C)=O)N(C)N2C(C)=O)cc1 (stereo unspecified)	GLP-1R inv ag 10µM
